High-throughput results: PubChem BioAssay, several laboratories
MRP1 act = activators of MRP-1; H69AR cells + doxorubicin, viability rescue, CellTiter-Glo; viability increase, % at 10 µM; 0.61% of 140,000 active; AID 799;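 active means viability gain under doxorubicin at or above a set limit, the compound median plus 3 SD, cut at about 4.7% in these data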;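 further: MRP-1 overexpressing cells given doxorubicin 25 µM after compound pretreatment; 18-22 h compound pretreatment then 72 h with doxorubicin before readout; 0% = doxorubicin-only wells and 100% = vehicle-treated cells without doxorubicin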
ERa SRC1 pot = ER-alpha (human) coactivator binding potentiation; P03372; TR-FRET ERalpha-LBD/SRC-Cy5 coactivator binding, 2 h; 100 = basal binding, no effect; coactivator binding (% of control), % at 25.6 µM; 1.3% of 86,000 active; in the data active means activity above about 200%;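 further: binding measured in presence of low estradiol as agonist stimulus; 0% = peptide alone without receptor and 100% = receptor with peptide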
ERa SRC1 inh = ER-alpha (human) coactivator binding inhibition; P03372; TR-FRET ER-alpha LBD / SRC-1 peptide, estradiol-bound; inhibition, % at 25.6 µM; 1.7% of 86,000 active; AID 629; in the data active means inhibition above about 50%;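 further: 0% = receptor plus peptide control and 100% = peptide only without receptor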
Smad3 FoxH1 inh = inhibitors of human Smad3 transcription factor binding. inhibition, % at 25 µM. 0.29% of 88,000 active. TR-FRET Smad3/Dy647-FoxH1 peptide binding, europium anti-His. P84022;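 active means compounds that reduce the energy-transfer binding signal between the protein and its labelled peptide by more than half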;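 further: 0% = Smad3 plus labelled peptide maximal FRET and 100% = peptide-only background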
Target sequence (P84022 whole entry, looked up): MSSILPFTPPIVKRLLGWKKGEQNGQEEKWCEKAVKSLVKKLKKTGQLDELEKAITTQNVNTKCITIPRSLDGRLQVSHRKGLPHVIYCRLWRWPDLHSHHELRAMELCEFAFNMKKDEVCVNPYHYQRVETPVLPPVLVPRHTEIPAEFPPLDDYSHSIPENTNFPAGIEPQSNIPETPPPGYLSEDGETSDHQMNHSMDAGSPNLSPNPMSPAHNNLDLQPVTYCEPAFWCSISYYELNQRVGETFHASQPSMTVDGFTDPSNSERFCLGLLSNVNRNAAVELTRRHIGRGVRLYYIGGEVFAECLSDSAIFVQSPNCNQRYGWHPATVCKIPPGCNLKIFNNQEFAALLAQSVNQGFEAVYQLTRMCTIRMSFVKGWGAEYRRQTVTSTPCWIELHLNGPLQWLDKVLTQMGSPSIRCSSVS
MRP reversal = reverses drug resistance mediated by MRP; 0.04% of 85,000 active; AID 602; H69AR cells + 2 uM doxorubicin, CellTiter-Glo, 72 h; differential viability (reversal), % at 10 µM;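 active means viability drop by adding the cancer drug above about 55%, with treated viability meeting a 40% cutoff, limit read from the data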;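 further: viability without doxorubicin minus viability with 2 µM doxorubicin for each compound; larger differential means the compound sensitizes cells more to doxorubicin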
ERb SRC1 inh = blocks coactivator binding to human estrogen receptor beta; Q92731; TR-FRET ER-beta LBD / SRC1-Cy5 peptide binding; receptor agonist-loaded with 1 µM estradiol; inhibition, % at 25.6 µM; 1.3% of 86,000 active;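 active means compounds whose percent inhibition of the receptor-coactivator binding signal exceeds about 50% in the single-dose screen, limit read from the data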;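 further: 0% = receptor plus peptide wells without compound and 100% = peptide-only wells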
* hit, by the source's call; / = no result shown; [ ] = remark or other dose. Rows were chosen to be rich in hits. Some 2.9% of all compounds tested hit in one or more screens of this group.

SMILES	MRP1 act	ERa SRC1 pot	ERa SRC1 inh	Smad3 FoxH1 inh	MRP reversal	ERb SRC1 inh
C[C@@H]1CCCN(C[C@@H](O)CN2CCCc3ccccc32)C1	/	/	/	-7	/	/
COc1ccccc1C1C(C(=O)c2sc(C)nc2C)=C(O)C(=O)N1CCN1CCOCC1 (centres undefined)	7.6*	/	/	/	/	/
C/C(=N\Nc1nc(C)cc(=O)[nH]1)C(=O)O	/	/	/	-10	/	/
NC(=O)c1oc2ccccc2c1NC(=O)c1ccccc1	-2	107	-3	2	-7	-9
CC(CO)(CO)Nc1ncnc2ccccc12	/	/	/	1	/	/
c1ccc(CN(CC2=NCCN2)c2ccccc2)cc1	-1	119	-6	5	-2	4
CCc1nnc(NC(=O)CSc2nnc(-c3ccccc3NC(=O)c3ccccc3)o2)s1	0	285*[fluorescence artefact?]	22	35	9	31
CC(/C=N/N1CCN(c2ccccc2)CC1)=C\c1ccccc1	-1	/	/	/	/	/
COC(=O)c1oc2nc(C)cc(C)c2c1N	0	129	57*[fluorescence artefact?]	0	-3	-7
C[C@@]1(CO)[C@H](O)CC[C@]2(C)[C@@H]1CC[C@H]1C[C@H]3C[C@]12CC[C@@]3(O)COC(=O)CN	/	/	/	-3	/	/
CCOc1nc(-c2ccc(OC)cc2)ccc1-c1noc(-c2ccncc2)n1	/	138	76*	9	/	38
COc1ccc(Cl)cc1NC(=S)NCc1ccc(S(N)(=O)=O)cc1	-4	/	/	/	/	/
CC1(C)[C@H]2CC[C@]1(C)[C@H](OC(=O)/C=C/c1ccccc1)C2	/	/	/	-3	/	/
O[C@@H](c1cc(-c2ccc(Cl)cc2)nc2ccccc12)[C@@H]1CCCCN1	/	/	/	12	/	/
COc1cccc(-c2nnn(CC(=O)Nc3ccc(C)cc3C)n2)c1OC	-1	283*[fluorescence artefact?]	27	4	-4	31
CCOc1cc(N2CCOCC2)c(OCC)cc1NC(=O)COc1ncnc2ccc(Br)cc12	-4	77	54*[fluorescence artefact?]	2	10	27
O=C1c2ccccc2C(=O)N1Cc1nn2c(-c3ccc(Cl)cc3)nnc2s1	/	383*[fluorescence artefact?]	46	20	11	26
COc1cc2c(cc1OC)CN(Cc1nc3ccsc3c(=O)[nH]1)CC2	0	59	53*[fluorescence artefact?]	9	-19	49
O=C(O)c1nc(-c2ccccc2)[nH]c1C(=O)O	/	/	/	-2	/	/
CCC(CC)n1[nH]c(=O)c2c(C)cc(C)nc21	-2	116	-2	-5	8	2
N#Cc1c(C(F)(F)F)cc(-c2ccccc2)nc1SCc1nc(N)nc(N2CCOCC2)n1	-3	362*[fluorescence artefact?]	62*	3	-8	49
CCNc1cc2n(c(=O)n1)CCc1cc(OC)c(OC)cc1-2	-3	98	-8	-10	11	-2
COCCN1C(=O)C(=O)/C(=C(/O)c2ccc3c(c2)OCCO3)C1c1ccc(C(=O)OC)cc1 (centres undefined)	0	91	-7	-4	-7	-10
COC(=O)[C@@]1(Cc2ccc(F)cc2)[C@H]2c3cc(C(=O)N(C)C)n(Cc4c(CO)[nH]cc(C)c4=O)c3C[C@H]2CN1C(=O)c1ccccc1	-2	/	/	/	/	/
Cc1ccc(S(=O)(=O)O[C@@H]2[C@@H]3OC(C)(C)O[C@@H]3O[C@@H]2[C@@H]2COC(C)(C)O2)cc1	/	/	/	48	/	/
SMILES	MRP1 act	ERa SRC1 pot	ERa SRC1 inh	Smad3 FoxH1 inh	MRP reversal	ERb SRC1 inh
CCc1nnc(NC(=O)CSc2nnc(-c3ccc(S(=O)(=O)N4CCCC4)cc3)n2CC)s1	3	87	16	-6	11	54*[fluorescence artefact?]
Cc1cc(OCC(=O)O/N=C(\N)c2ccccc2)ccc1Br	0	/	/	/	/	/
CCn1nnc(NC(=O)CSc2ccc(Cl)cc2)n1	0	29	90*	0	0	82*
Cc1ccccc1CNC1CCCCC1	0	/	/	/	/	/
NC1=N[C@@H](c2ccc(Cl)cc2)N(c2ccc(S(=O)(=O)Nc3ncccn3)cc2)C(N)=N1	/	/	/	52*	/	/
O=C(O)CCn1ccnc1-c1ccccc1	0	475*	-10	5	-1	-1
